{
  "source": "PubChem BioAssay (NCI)",
  "note": "Compounds without any hit were thinned out: in the full panel of roughly 83,000, 20% have a hit.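 Interpretation: 100, growth as untreated; towards 0, rising growth inhibition; 0, no net growth; 0 to -100, cell death. Compounds scoring below 10 were considered active.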 Activity calls are given as the source filed them.",
  "data": [
    {"test_system": "HL-60(TB) leukemia", "experiment": "NCI-60 one-dose screen, 48 h (100 = growth as untreated, 0 = no growth, -100 = all killed)", "details": "10 µM unless noted", "values": [
      {"compound": "Cn1cc(C(=O)c2nc(-c3c[nH]c4ccc(Br)cc34)no2)c2cc(Br)ccc21", "growth": "82.9% (inactive)"},
      {"compound": "C=C1C(=O)O[C@@H]2[C@H]3[C@H](COC(C)=O)[C@@H](OC(C)=O)C[C@H]3C(=C)[C@@H](O)C[C@@H]12", "growth": "78.9% (inactive)"},
      {"compound": "Cc1ccc(/C=C2\\Oc3ccc(O)c(O)c3C2=O)cc1", "growth": "14.7% (inactive)"},
      {"compound": "Clc1ccc(-c2nc(-c3c[nH]c4ncccc34)cs2)cc1", "growth": "87.4% [100 µM] (inactive)"}
    ]}
  ]
}
